Reference: PubChem BioAssay (Tox21)
Unmarked numbers belong to inactive results. A call without a number means that no potency is given here. Calls of active or inactive are those of the source. Calls come from the whole dose curve.

biological target: Muscarinic acetylcholine receptor M1 (Homo sapiens) (UniProt P11229); experiment: Cholinergic receptor muscarinic 1 (CHRM1) small molecule agonists, cell-based qHTS assay (AID 1963589); settings: CHRM1-CHO cells, agonist mode, calcium flux fluorescence; series mostly up to 76.8 µM; note: nearly all actives have a fitted effect of over 35% in size
Sequence (P11229 whole entry, looked up): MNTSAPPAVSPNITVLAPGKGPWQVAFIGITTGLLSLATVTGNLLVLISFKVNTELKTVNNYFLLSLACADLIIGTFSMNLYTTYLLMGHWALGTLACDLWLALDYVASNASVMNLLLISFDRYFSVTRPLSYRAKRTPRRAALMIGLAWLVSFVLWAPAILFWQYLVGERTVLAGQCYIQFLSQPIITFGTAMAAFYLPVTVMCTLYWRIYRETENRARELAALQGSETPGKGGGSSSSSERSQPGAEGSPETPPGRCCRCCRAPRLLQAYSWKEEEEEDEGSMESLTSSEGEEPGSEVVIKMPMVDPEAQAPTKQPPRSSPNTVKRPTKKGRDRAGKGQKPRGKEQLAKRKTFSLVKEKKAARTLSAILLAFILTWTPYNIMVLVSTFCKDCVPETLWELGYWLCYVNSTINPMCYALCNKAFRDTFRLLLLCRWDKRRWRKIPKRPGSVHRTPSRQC
Text: National Center for Advancing Translational Sciences [NCATS]
Division of Preclinical Innovation [DPI]
U.S. Environmental Protection Agency [EPA]
National Institutes of Environmental Health Sciences [NIEHS]
National Toxicology Program [NTP]
U.S. Food and Drug Administration [FDA]
The CHRM1 is a muscarinic receptor. This receptor plays a crucial role in learning and memory processes and has long been identified as a promising therapeutic target for the improvement of cognitive decline in Alzheimer's disease (AD). The CHRM1-CHO cell line stably expressing human muscarinic acetylcholine receptor M1 (CHRM1) can be used for screening agonists and antagonists of interactions between CHRM1 and its ligands. The CHRM1-CHO Calcium Flux Assay is a homogeneous fluorescence-based assay for detecting the intracellular calcium level using FDSS kinetic plate reader system.
CHRM1-CHO cells were dispensed at 1000 cells/3uL/well in 1536-well black-clear bottom plates using a Multidrop Dispenser. After the assay plates were incubated at a 37 C/5% CO2 incubator for 18 h, 3 uL of Dye Loading Buffer was transferred to the assay plate by a Flying Reagent Dispenser. The assay plates were incubated at 37 C for 1h. For agonist mode, 23 nL of compounds dissolved in DMSO, positive controls or DMSO only was transferred to the assay plate by a pin tool. […] Each test compound was measured at 15 concentrations in three independent runs.
Potency is the fitted concentration of half-maximal effect.

SMILES	Potency	activation
ON=C1CCCC1	inactive	–
C=CCOc1nc(OCC=C)nc(OCC=C)n1	inactive	–
CC(CC(C#N)(c1ccccc1)C(C)C)N(C)C (stereo not given)	inactive	–
CC1(C)CC(OC(=O)CCCCCCCCC(=O)OC2CC(C)(C)NC(C)(C)C2)CC(C)(C)N1	–	-1.98% [at 15.8 µM]
CC(c1cc(C(C)(C)C)cc(C(C)(C)C)c1O)c1cc(C(C)(C)C)cc(C(C)(C)C)c1O	inactive	–
C=CCn1c(=O)n(CC=C)c(=O)n(CC=C)c1=O	inactive	–
C[n+]1cc2c3c(ccc2c2ccc4cc5c(cc4c21)OCO5)OCO3	–	0.0411% [at 15.8 µM]
O=S(=O)(O)CCO	inactive	–
CC1(C)C(=O)C(C)(C)C1=O	inactive	–
COC[C@H](c1ccc(C(F)(F)F)cc1)N1CCN(C2(C)CCN(C(=O)c3c(C)ncnc3C)CC2)C[C@H]1C	inactive	–
CCCCCCCC/C=C\CCCCCCCC(=O)OC[C@@H](O)[C@H]1OC[C@H](O)[C@H]1O	inactive	–
O=C(OCCCCCOC(=O)c1ccccc1)c1ccccc1	inactive	–
CC(C)CCCCCCOC(=O)c1ccc(C(=O)OCCCCCCC(C)C)c(C(=O)OCCCCCCC(C)C)c1	inactive	–
CC(C)OC(=O)c1cc2c(OCC(O)CNC(C)(C)C)cccc2[nH]1 (stereo not given)	inactive	–
OCCCCCCO	inactive	–
Cc1ccsc1/C=C/C1=NCCCN1C	inactive	–
Cc1ccc(-n2[nH]c(C)c(N=Nc3cccc(-c4cccc(C(=O)O)c4)c3O)c2=O)cc1C	inactive	–
O=CCCc1ccccc1	inactive	–
CCCC(=O)OC(=O)CCC	inactive	–
CCOC(=O)c1cccnc1	inactive	–

SMILES	Potency	activation
COc1ccccc1OC(=O)Oc1ccccc1OC	inactive	–
CCC(=O)O[C@]1(C(=O)COC)[C@@H](C)C[C@H]2[C@@H]3CCC4=CC(=O)C=C[C@]4(C)C3(F)[C@@H](O)C[C@@]21C (stereo not given in full)	inactive	–
Cc1nnc(C(=O)NC(C)(C)c2nc(C(=O)NCc3ccc(F)cc3)c(O)c(=O)n2C)o1	inactive	–
COCCc1ccccn1	inactive	–
CC(C)Cc1nccs1	inactive	–
Cc1cc(C)cc([N+](=O)[O-])c1	inactive	–
COc1ccc2nc(NC(=O)Nc3ccccc3)sc2c1	inactive	–
c1ccc(CNc2ncnc3nc[nH]c23)cc1	inactive	–
CO[Si](CCCn1c(=O)n(CCC[Si](OC)(OC)OC)c(=O)n(CCC[Si](OC)(OC)OC)c1=O)(OC)OC	inactive	–
CC(C)(O)CCC(C)(C)O	inactive	–
CCCC(C)C(=O)OCC (stereo not given)	inactive	–
CCCCS(=O)(=O)N[C@@H](Cc1ccc(OCCCCC2CCNCC2)cc1)C(=O)O	inactive	–
CCCCCCCCCCCCCCCC(=O)OC[C@H](O)[C@H]1OC(=O)C(O)=C1O	inactive	–
O=C(Nc1ccc([N+](=O)[O-])cc1)Nc1ccc([N+](=O)[O-])cc1	inactive	–
Cc1c(C)n(CCN(C)C)c2ccc(C(=O)OCCN(C)C)cc12	inactive	–
COC(=O)c1ccc(I)cc1S(=O)(=O)NC(=O)Nc1nc(C)nc(OC)n1	inactive	–
C[C@H](N)[C@H](O)c1cccc(O)c1	inactive	–
CCCCCCCC(=O)OCC	inactive	–
Cc1cc(O)c(C(C)(C)C)cc1Sc1cc(C(C)(C)C)c(O)cc1C	48.9 µM (active)	–
C=CCCCCCCCCC(=O)OCC	inactive	–
